# Measurements reported in PubChem BioAssay.
# Unmarked numbers belong to inactive results. The rule behind the calls is not given here.
# Test system: Aerobactin synthetase IucA (Klebsiella pneumoniae hvKP1)
# Experiment: IucA enzyme inhibition, primary screen, biochemical, Spectrum library (AID 1346200);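 note: 100% = wells without compound and 0% = wells lacking enzyme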
# Conditions: malachite green pyrophosphate, A620, at 8 µM, active compounds read low
row,Compound,activity remaining [%]
1,O=C1OC2(c3ccc(O)cc3Oc3cc(O)ccc32)c2ccccc21,111
2,CC1CC[C@@]2(OC1)O[C@H]1CC3C4CC[C@@H]5C[C@@H](O)CC[C@]5(C)C4CC[C@]3(C)[C@H]1[C@@H]2C (stereo partly drawn),111
3,OC(Cn1cncn1)(Cn1cncn1)c1ccc(F)cc1F,105
4,CN(C)CC[C@H](c1ccc(Cl)cc1)c1ccccn1,90.6
5,CC(C)CCCC(C)C1CCC2C3CC[C@H]4C[C@@H](O)CC[C@]4(C)C3CC[C@]12C (stereo partly drawn),109
6,C[C@]12CCC3c4ccc(O)cc4CCC3C1CC[C@@H]2O (stereo partly drawn),125
7,CC[C@H]1OC(=O)C[C@@H](O)[C@H](C)[C@@H](O[C@@H]2O[C@H](C)[C@@H](O[C@H]3C[C@@](C)(O)[C@@H](O)[C@H](C)O3)[C@H](N(C)C)[C@H]2O)[C@@H](CC=O)C[C@@H](C)C(=O)/C=C/C(C)=C/[C@@H]1CO[C@@H]1O[C@H](C)[C@@H](O)[C@@H](OC)[C@H]1OC,112
8,COc1ccc(-c2cc(=O)c3c(O)cc(O[C@@H]4O[C@H](CO[C@H]5O[C@H](C)[C@@H](O)[C@H](O)[C@@H]5O)[C@@H](O)[C@H](O)[C@H]4O)cc3o2)cc1O,90.7
9,CC[C@H](/C=C/C(C)C1CCC2C3CCC4=CC(=O)CC[C@]4(C)C3CC[C@]12C)C(C)C (stereo partly drawn),101
10,CC1(C)O[C@@H]2CC3C4CCC5=CC(=O)C=C[C@]5(C)[C@@]4(F)[C@@H](O)C[C@]3(C)[C@]2(C(=O)CO)O1 (stereo partly drawn),116
11,CCc1ccc2c(O)c3c(cc2c1C(=O)OC)C(=O)c1c(O)ccc(O)c1C3=O,115
12,CCC(CCC(C)C1CCC2C3CC=C4C[C@@H](OC(C)=O)CC[C@]4(C)C3CC[C@]12C)C(C)C (stereo partly drawn),114
13,CCN(CCCc1ccccc1)CCCc1ccccc1,109
